Measurements as given in PubChem BioAssay AID651612 (The Scripps Research Institute Molecular Screening Center, 2012).
Screen size: about 2,200 compounds; about 1,500 (68%) were called active. So high a share suggests a set chosen from earlier hits. A selection follows. Unmarked numbers belong to inactive results. Cut-off read from the data, not from the text of the source: active = inhibition above about 23%; inactive = the rest.

Each compound was assayed against Perilipin-5 (Homo sapiens) + 1-acylglycerol-3-phosphate O-acyltransferase ABHD5 (Homo sapiens) (UniProt Q00G26+Q8WTS1) (assay: ABHD5-PLIN5 interaction inhibitors, confirmation, biochemical, luminescence (AID 651612;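 note: 0% = DMSO vehicle wells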)). Conditions: at 4 µM, active compounds read high.
Chain of Perilipin-5 (Homo sapiens) + 1-acylglycerol-3-phosphate O-acyltransferase ABHD5 (Homo sapiens) (Q00G26 whole entry, looked up): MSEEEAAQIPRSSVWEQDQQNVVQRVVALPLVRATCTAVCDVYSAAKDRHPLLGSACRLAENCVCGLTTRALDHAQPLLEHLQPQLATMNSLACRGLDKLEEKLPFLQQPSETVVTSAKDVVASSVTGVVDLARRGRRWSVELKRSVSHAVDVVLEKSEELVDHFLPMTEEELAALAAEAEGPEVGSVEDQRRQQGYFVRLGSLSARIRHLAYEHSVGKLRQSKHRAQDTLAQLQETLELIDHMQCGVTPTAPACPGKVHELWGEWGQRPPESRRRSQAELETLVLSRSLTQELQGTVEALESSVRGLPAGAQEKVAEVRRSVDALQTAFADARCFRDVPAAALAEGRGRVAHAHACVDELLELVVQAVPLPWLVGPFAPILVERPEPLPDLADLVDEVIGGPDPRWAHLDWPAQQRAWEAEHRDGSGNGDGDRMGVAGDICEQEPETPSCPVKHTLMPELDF
Chain of Perilipin-5 (Homo sapiens) + 1-acylglycerol-3-phosphate O-acyltransferase ABHD5 (Homo sapiens) (Q8WTS1 whole entry, looked up): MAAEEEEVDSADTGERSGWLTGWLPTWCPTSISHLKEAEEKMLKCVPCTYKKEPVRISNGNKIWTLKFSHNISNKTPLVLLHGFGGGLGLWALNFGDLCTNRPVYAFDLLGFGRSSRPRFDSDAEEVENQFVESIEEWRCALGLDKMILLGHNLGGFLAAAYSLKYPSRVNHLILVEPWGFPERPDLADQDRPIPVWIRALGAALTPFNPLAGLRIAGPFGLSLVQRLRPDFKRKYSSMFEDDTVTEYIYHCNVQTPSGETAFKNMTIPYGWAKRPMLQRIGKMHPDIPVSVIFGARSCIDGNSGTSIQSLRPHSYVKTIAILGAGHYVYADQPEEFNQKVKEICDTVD
`Cc1cccc(N2C(=O)NC(=O)/C(=C\c3cnn(-c4ccccc4)c3)C2=O)c1` was tested, and the inhibition was 66.4% (active). For `CN(C)CC1Oc2ccccc2OC1(O)c1ccccc1` (stereo not given), the inhibition was 77.6% (active). For `COc1ccc(CN2C(=O)NC(=O)/C(=C\c3ccc(OC)c(OC)c3OC)C2=O)cc1`, the inhibition was 36.5% (active). `CCc1nnc(NS(=O)(=O)c2ccc(N=Cc3c(O)n(-c4ccccc4)c(=O)[nH]c3=O)cc2)s1` was tested, and the inhibition was 7.03%. With `CCOC(=O)[C@]12Cc3ccccc3[C@H]1N(C1CCCCC1)C(=O)c1cc(OC)ccc12` the inhibition was 23.3% (active).
